Screening results from PubChem BioAssay.
A340 absorber = compounds absorbing at 340 nm | compound absorbance at 340 nm, fold over control | fold change at 10 µM | 65,000 tested, under 10 active;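 active = at 10 µM dose, initial 340 nm absorbance at least 2 fold that of control wells; inactive = change under 2 fold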;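 note: initial absorbance extrapolated from kinetic A340 decline of NADH oxidation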
MK inhibit = S. pneumoniae mevalonate kinase inhibition; purified MK, PK/LDH-coupled NADH absorbance 340 nm; inhibition, % at 10 µM; hit rate 0.48% among 65,000;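 active = ranked among the strongest by inhibition in the single 10 µM screen, a fixed top-ranked set picked for dose follow-up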
Spn DPM-DC inh = inhibitors of Streptococcus pneumoniae diphosphomevalonate decarboxylase. purified DPM-DC, PK/LDH coupled NADH fluorescence. calls only at 10 µM. hit rate 0.49% among 65,000;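 active = the 320 compounds with the highest percent inhibition in the single-dose primary screen, excluding strongly autofluorescent ones, cut at about 32% in these data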;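 note: kinetic rate of NADH fluorescence loss reporting ADP formed by the decarboxylase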
Fluor 339 460 = intrinsic fluorescence of library compounds, ex339/em460 – biochemical, MLSMR library, data from DPM-DC assay, artefact control, profiling panel. compound autofluorescence, ex339/em460 nm, NADH buffer; stronger effect = higher value; 1 = no-compound wells, NADH background. fluorescence fold increase at 10 µM. hit rate 5.5% among 65,000;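 active = at 10 µM, mean starting fluorescence two-fold or more over control wells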;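 note: signal is the first read of a kinetic run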
NADH enzymes = blocks coupling enzymes of NAD/NADH assays | coupled PK/LDH NADH assays, four targets | IC50, µM (highest dose often 10 µM), for the others: at the top dose inhibition | hit rate 0.02% among 65,000 | AID 774;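 active = single-dose screening hits from any of four coupled enzyme assays that gave an IC50 when retested across doses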;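 note: the DPM-DC format reads NADH fluorescence rather than 340 nm absorbance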
PMK inhibit = inhibitors of Streptococcus pneumoniae phosphomevalonate kinase; hit rate 0.49% among 65,000; inhibition, % at 10 µM; purified PMK, PK/LDH-coupled NADH absorbance 340 nm;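 active = top-ranked compounds by inhibition in the single 10 µM screen, taking a fixed number of the strongest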;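 note: 0% = full reaction with DMSO carrier and 100% = background rate without enzyme reaction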
Starred values were filed as active, the others as inactive; i = inactive; x = no result shown; + = active, no number. Most compounds without a hit are left out; they make up all but 6.8% or so of the library.

SMILES	A340 absorber	MK inhibit	Spn DPM-DC inh	Fluor 339 460	NADH enzymes	PMK inhibit
Cc1ccc(SCc2cn3c(C)csc3n2)cc1	1.01	7.0	i	1.09	5.0%	9.0
CCCOc1ccc(/C(O)=C2/C(=O)C(=O)N(CCCN3CCOCC3)C2c2ccncc2)cc1 (stereo not given)	1.07	1.0	i	1.06	2.0%	5.0
CS(=O)(=O)N1CCCC(C(=O)NCc2ccccn2)C1 (stereo not given)	1	0.0	i	1	10.0%	29.0*
COc1ccc(OC)c(NS(=O)(=O)Cc2ccccc2)c1	1.02	15.0	i	0.99	3.0%	2.0
CN1C(=O)c2ccccc2C(C(=O)NCC2CCCO2)C1c1c[nH]c2ccccc12 (stereo not given)	0.97	1.0	i	1.08	7.0%	20.0
CC(C)CCOCC(=O)Nc1cccc(C(=O)O)c1	1.04	9.0	i	1.04	3.0%	0.0
CC(OC(=O)c1cc2sccc2n1C)C(=O)NCC1CCCO1 (stereo not given)	1	0.0	i	1.04	9.0%	22.0
Cc1cc(C)n2nc3nc4c(cc3c2n1)CCCC4	1.12	5.0	x	2.25*	6.0%	7.0
CCOC(=O)C1CCN(S(=O)(=O)c2cccc(-c3csc(C)n3)c2)CC1	0.98	11.0	i	1.08	4.0%	11.0
CCOc1ccccc1Nc1nc2ccccc2n2cnnc12	1.05	10.0	x	2.09*	13.0%	15.0
O=C(OCc1cc(Cl)ccc1OC(F)F)c1cc(S(=O)(=O)O)ccc1O	1.01	0.0	x	2.09*	6.0%	11.0
CCOC(=O)c1sc(C)c(C(=O)NCCCN2CCOCC2)c1N	1.06	4.0	i	2.26*	7.0%	4.0
Cn1c2ccc(F)cc2c2ncn(CCN3CCOCC3)c(=O)c21	1	9.0	i	1.71	6.0%	12.0
CCCC(=O)Nc1nc2c(OC)ccc(OC)c2s1	1.06	3.0	i	1.23	4.0%	10.0
O=C(NCCCN1CCOCC1)C1CC(=O)N(C2CCCCC2)C1 (stereo not given)	0.98	8.0	i	1.1	8.0%	15.0
O=C(c1ccco1)N1CCN(c2ncnc3c2[nH]c2ccccc23)CC1	1.07	0.0	i	1.76	7.0%	7.0
CCOc1ccc(-c2cc(C(=O)N3CCN(C)CC3)c3ccccc3n2)cc1	1.08	0.0	x	5.16*	5.0%	9.0
COc1ccccc1-c1c(C)nn2c(NCCN3CCCC3)cc(C)nc12	1.05	1.0	i	1.14	2.0%	5.0
N#CCSc1n[nH]c2nc3c(c(=O)n12)C1(CCCC1)Cc1ccccc1-3	1.06	8.0	x	2.25*	4.0%	0.0
COc1cc(OC)c(C2CC(=O)N3CN(c4ccccc4)CSC3=C2C#N)cc1OC (stereo not given)	1.15	64.0*	i	1.09	23.0%	5.0
COc1ccc(-c2oc3ncn4nc(Cc5ccccc5)nc4c3c2-c2ccc(OC)cc2)cc1	1.11	2.0	x	2.37*	1.0%	0.0
COC(=O)c1ccc(C2CC(=O)NC3=C2C(=O)CCC3)cc1 (stereo not given)	0.99	6.0	i	1.11	7.0%	14.0
O=C1c2oc3ccc(Cl)cc3c(=O)c2C(c2ccccn2)N1CCCN1CCOCC1 (stereo not given)	1.06	5.0	i	1.18	2.0%	0.0
CCOc1ccc(N(Cc2cc3cc(OC)ccc3[nH]c2=O)C(=O)C2CCCO2)cc1 (stereo not given)	1.13	1.0	i	3*	8.0%	0.0
Cc1cccn2c(=O)c3cc(C#N)c(=NC(=O)c4ccncc4)n(CCCOC(C)C)c3nc12	1.1	0.0	x	3.62*	3.0%	6.0
SMILES	A340 absorber	MK inhibit	Spn DPM-DC inh	Fluor 339 460	NADH enzymes	PMK inhibit
O=C(Nc1cccc2nsnc12)c1ccc2c(c1)OCCO2	0.99	7.0	i	1.77	10.0%	10.0
CNc1oc(-c2ccccc2Cl)nc1C#N	1.05	0.0	i	1.52	9.0%	9.0
O=C(Nc1ccc(-c2noc(-c3cccs3)n2)cc1)c1cccnc1	1.02	7.0	i	1.06	1.0%	0.0
O=c1oc2c(CN3CCOCC3)c(O)c(Cl)cc2c2c1CCC2	1.15	6.0	x	3.8*	8.0%	9.0
CCOC(=O)c1ccc(N2CC(O)=C(c3nc4ccccc4c(=O)[nH]3)C2=N)cc1	1.11	4.0	x	2.36*	3.0%	1.0
CCOC(=O)COc1ccc2c3c(c(=O)oc2c1C)CCC3	1.09	0.0	i	2.26*	9.0%	6.0
